# ChEMBL document CHEMBL3988442, “University of Dundee, Small-Polar-MMV Screening Library” (2021)
# Hit rate of the full screen: of about 48,000 compounds, about 13,000 (27%) showed an effect of 50% or more. The list shows a part of the results.
# Tested on: Wolbachia pipientis
# Test: Anti-Wolbachia Cell-Based Screen
# Format: functional
# Set-up: scale not given: in the data most compounds retested in dose-response had high values
# Details: 5 µM
row,SMILES,Percent Effect [%]
1,COc1ccc(S(=O)(=O)NC(=O)COC2CCCCC2)cc1C,99.33
2,O=C(O)C1(Cc2ccc(F)cc2F)CCCN(Cc2ccncc2)C1 (stereo not drawn),1.95
3,Cc1nc(NCCN2CCCC2=O)cc(C2CN(C)CCO2)n1 (stereo not drawn),121.4
4,CC(C)n1ccnc1C1CCCN(c2ncccc2C(N)=O)C1 (stereo not drawn),2.955
5,COc1ccc(OC)c(C(=O)N2C[C@H]3CC[C@@H]2CN(C)C3)c1,19.05
6,Cc1nc(CN2C[C@@H]3CN(c4ncc(F)cn4)C[C@@H]3C2=O)cs1.O=C(O)C(F)(F)F,-12.56
7,CN(Cc1cccc2ncccc12)C(=O)CCn1ccc(=O)[nH]c1=O,10.3
8,CC(C)n1ccnc1C1CCCN(c2ccnc3ccccc23)C1 (stereo not drawn),-21.91
9,CCOc1ccc(C(C)Nc2ncnc3c2CCNC3)cc1OCC (stereo not drawn),-5.441
10,CCN(CC(=O)NC)S(=O)(=O)N1CCCCCC1,-4.569
11,Cc1cc(C)cc(NC(=O)CN2CCCC(n3cncn3)C2)c1 (stereo not drawn),8.702
12,CNC(=O)CN1CCC(CN(C)Cc2ccccc2N(C)C)CC1,105.8
13,NC(=O)NCC1CCCCN1C(=O)c1ccc(Br)s1 (stereo not drawn),13.78
14,Cn1ccnc1-c1cn(CCCc2nnc(N)s2)nn1,101
15,CNC(=O)c1cnc2n1CCN(C(=O)Cc1ccccn1)C2,-2.51
16,OCC(O)CSCc1cn(-c2ccc(Cl)c(Cl)c2)nn1 (stereo not drawn),-1.515
17,CC(=O)N1CCC(C(=O)Nc2nc(C3CC3)cs2)CC1,19.21
18,CC1(c2nccs2)CCN(C(=O)CC2CCOCC2)CC1,133.3
19,CC(=O)NCc1cccc(-n2ccnc2-c2cccc(C(=O)O)c2)c1,-20.57
20,CC(C)c1cc(N2CCC[C@H](N)C2)n2nccc2n1,19.12
21,COCCCN(Cc1ccncc1)c1cc(C)ncn1,0.1133
22,Cc1cc2nc(CO[C@H]3CN(CC4CC4)C[C@H]3F)[nH]c2cc1C,-2.135
23,NC(=O)CC1CCN(C(=O)c2cccn2Cc2cccs2)CC1,101.5
24,O=S(=O)(NCCc1ccccc1F)N1CCOCC1,104.5
25,O=C(c1cc(=O)[nH]c(=O)[nH]1)N1CCCCC1c1nc2cc(F)ccc2[nH]1 (stereo not drawn),-7.879
26,COc1cccc(C(C)N2CCN(S(C)(=O)=O)CC2)c1 (stereo not drawn),-19.03

row,SMILES,Percent Effect [%]
1,Cc1ccc(-c2cc(-c3nc(CN4CCN(C)CC4)no3)n[nH]2)cc1,-2.901
2,CC(NC(=O)NCC1(c2ccc(F)cc2)CC1)c1nncn1C (stereo not drawn),98.23
3,CS(=O)(=O)Cc1ccc(Cl)cc1NCc1ccccc1F,-2.816
4,Cc1n[nH]c(C2CN(C(=O)c3coc(Br)c3)CCO2)n1 (stereo not drawn),-34.21
5,CC(=O)N1C[C@@H]2CC[C@H](C1)N(Cc1ccc(Cn3cccn3)cc1)C2,6.393
6,COc1cccc2c1OCC(C(=O)NCc1c(C)noc1C)C2 (stereo not drawn),-13.16
7,N#Cc1cccnc1N1CCCN(C(=O)CCn2cncn2)CC1,103.6
8,Cc1cnn(CC2CCCN2C(=O)c2cc(C)nc3[nH]nc(C)c23)c1 (stereo not drawn),150.6
9,Cc1cc(C2CCCN(C(=O)COc3cc(F)ccc3F)C2)n[nH]1 (stereo not drawn),-12.04
10,CC(C)c1nc(C2CCCN(C(=O)CCCn3cncn3)C2)no1 (stereo not drawn),2.854
11,CC(=O)c1ccc(N2CCN(C(=O)c3cc(C(C)C)nn3C)CC2)cc1,-2.718
12,NC(=O)C1CCN(C(=O)NCCOc2ccc3c(c2)OCO3)C1 (stereo not drawn),88.72
13,O=C(CNC(=O)C1CCCC1)NCc1cnn(-c2ccc(F)cc2F)c1,-3.155
14,CCN(CC)[C@@H]1CN(C(=O)c2ccnnc2)[C@@H]2CCCO[C@H]12.O=C(O)C(F)(F)F,-6.627
15,c1nc(N2CCCC2)ncc1CN1CCCC(CN2CCCCC2)C1 (stereo not drawn),95.39
16,Cc1cc(Br)ccc1NCC(=O)Nc1cc(C(C)(C)C)no1,-8.877
17,CCCNC(=O)NC(=O)CNC(C)(C)c1ccc2c(c1)OCCO2,109.8
18,Cn1cnc2c1C(COCC1CC1)CN(C(=O)c1cscn1)C2.O=C(O)C(F)(F)F (stereo not drawn),-8.988
19,Fc1cc(CNCCn2cccn2)ccc1-n1cncn1,-7.055
20,CC(C)c1nnc(NC(=O)N(C)Cc2ccncc2)s1,78.38
21,Cc1ccc2c(n1)N(CCn1cccn1)CCN(C(=O)NC(C)C)C2,112.2
22,CN(Cc1ccco1)Cc1cnc2n1CCN(c1ccccn1)CC2.O=C(O)C(F)(F)F.O=C(O)C(F)(F)F,10.62
23,Cc1cc(C2CCCN2C(=O)CN(C)Cc2ccccc2)no1 (stereo not drawn),-3.366
24,O=C(O)C(F)(F)F.c1ccc(C[C@H]2CN(C3CCOCC3)CC[C@H]2OCC2CC2)cc1,-4.378
25,Cc1cc(C)nc(Nc2cc(C)nc(C3CCN(C(=O)CO)C3)n2)n1 (stereo not drawn),114
26,CN(Cc1ccc(N(C)C)cc1)C(=O)CS(=O)(=O)c1ccc(Cl)cc1,-13.85

row,SMILES,Percent Effect [%]
1,COC(=O)[C@@H]1CN(S(=O)(=O)c2ccccc2)CCN1S(C)(=O)=O,-4.195
2,CN1C(=O)CC(c2ccccc2)C12CCN(c1ncccn1)CC2 (stereo not drawn),-22.26
3,Cc1cccc(-c2nc(C)nn2CN2CCN(c3ncccn3)CC2)c1,-20.31
4,O=C(c1ncc(F)cc1F)N1CCC(c2ncc[nH]2)CC1,114.8
5,Cc1ccccc1CN(C)C(=O)CCc1nc(-c2nnc[nH]2)no1,4.436
6,O=C(Nc1cc(F)ccc1OCC1CCCO1)c1ccccn1 (stereo not drawn),-3.019
7,COC(=O)CN(C(=O)c1ccoc1)c1cccc(F)c1,2.098
8,Cc1cc(CC(C)NC(=O)COc2ccc(F)cc2F)[nH]n1 (stereo not drawn),17.04
9,Cc1cc(C[C@@H]2CCC[C@H]2NCc2c[nH]nc2-c2ccccc2)on1.O=C(O)CC(O)(CC(=O)O)C(=O)O,114
10,c1ccc(OCCSC2=NCCN2)cc1,-0.348
11,Cc1ccc(C)c(C(=O)Nc2ccc(OC3CCN(C)CC3)cc2)c1,-4.844
12,COc1ccc2c(c1)c(-c1nc(C)ncc1CN)cn2C,104.6
13,Cc1cc(NCCNc2ccc(C#N)cn2)nc(C)n1,-1.6
14,Cc1cc(C(=O)NCC2CCCO2)c(C)n1-c1cccnc1 (stereo not drawn),-0.4746
15,COCCOC1CCN(C(C(=O)O)c2ccc(F)c(Cl)c2)CC1 (stereo not drawn),111
16,CCOC(C)C(=O)NCc1cccc(CN2CCCCCC2)c1 (stereo not drawn),0.5451
17,CC(=O)NCC(=O)N1CCN(CCN(C)C)c2ncccc2C1.O=C(O)C(F)(F)F.O=C(O)C(F)(F)F,-13.2
18,CCN(CC)C(=O)CCNc1cncc(-n2nc(C)cc2C)n1,-4.875
19,COC[C@@]12CCO[C@@H]1CCN(Cc1ccccc1F)C2.O=C(O)C(F)(F)F,-5.713
20,Cc1ccc(-c2ncc(CNc3cnccc3CO)s2)cc1,-6.325
21,CCN(Cc1ccco1)C(=O)C1=NN(c2ccccc2)C(=O)CN1,5.452
22,O=C(CC(F)(F)F)Nc1cc(F)ccc1OCC1CCCO1 (stereo not drawn),91.81
23,Cc1nn(C)c(Cl)c1C(=O)NCC(c1ccsc1)N(C)C (stereo not drawn),-1.114
24,COc1ccc(CNC(=O)CCn2cc(C)cn2)cc1C,-6.428
25,Cc1ccc(C(=O)N2C[C@@H]3CN(S(C)(=O)=O)CCO[C@@H]3C2)s1,-10.28
26,Cc1ccc2[nH]c3c(c2c1)CN(C(=O)CN(C)CC1OCCO1)CC3,95.71

row,SMILES,Percent Effect [%]
1,O=C(O)C(F)(F)F.O=C(O)C(F)(F)F.O=C(c1ccncc1)N1CCCC2(CCN(c3cccnc3)C2=O)C1 (stereo not drawn),-3.414
2,c1coc(-c2nc(CNC3CCCNC3)no2)c1 (stereo not drawn),116.1
3,c1nc(N2CCCC2Cn2cncn2)c2ccsc2n1 (stereo not drawn),-0.0676
4,CCCc1noc(CNC2CCCN(Cc3noc(C4CC4)n3)C2)n1 (stereo not drawn),116.1
5,CN(C)c1cc(CNC(=O)c2n[nH]c(=O)c3ccccc23)ccn1,128.9
6,CC(C)N1CCCC2(CCN(C(=O)CCCn3cncn3)C2)C1=O (stereo not drawn),0.7052
7,O=C(NCC1CCOCC1)[C@@H]1C[C@@H]2[C@@H](CCN2Cc2ccoc2)O1,102.5
8,COc1ccc(C(N)c2cccc(S(C)(=O)=O)c2)cc1 (stereo not drawn),4.589
9,Cc1cc(C)c2nc(CNC3CCNC3=O)cc(O)c2c1 (stereo not drawn),-8.98
10,Cc1ccccc1C1CCN(CCNC(=O)CS(C)(=O)=O)C1 (stereo not drawn),-1.802
11,COc1ccc(CNC(=O)CCN2CCOC(C(F)(F)F)C2)cc1 (stereo not drawn),-3.399
12,COCc1ccc(C(=O)N2CCC(c3nccn3CC3CC3)CC2)o1,-37.93
13,CC(NCc1ccncc1)c1ccc(N2CCN(C)CC2)c(F)c1.Cl (stereo not drawn),1.312
14,CN(Cc1cnn(C)c1)S(=O)(=O)N1CCCCCC1,16.54
15,O=C(O)C(F)(F)F.O=C(O)C(F)(F)F.c1cncc(OCc2nnn3c2CN(Cc2ccsc2)CCC3)c1,-20.94
16,CSc1cc2c(cc1NC(=O)N(C)Cc1ccncc1)OCCO2,-3.541
17,CC(C)NC(=O)c1ccc2nnc(C3CCN(C(=O)NC(C)C)C3)n2c1 (stereo not drawn),5.911
18,CCC[C@@H]1CN(Cc2ccc(N(C)C)nc2)C[C@H]1N(C)C,-0.1894
19,Cc1cc(C)n(CC2CCCN2C(=O)c2ccc3[nH]nnc3c2)n1 (stereo not drawn),-17
20,Cc1ccc(-n2nnc(C(=O)NCC3CCCCC3)n2)cc1,3.646
21,COc1cc(Cl)c(NC(=O)NCCn2cccc2)cc1OC,-6.144
22,Cc1ccc(CN2C[C@@H]3CN(CC4CCOCC4)CCO[C@@H]3C2)s1.O=C(O)C(F)(F)F.O=C(O)C(F)(F)F,-6.305
23,Cc1ccc(-c2noc(C(O)CC(C)C)n2)nn1 (stereo not drawn),-5.785
24,Cc1ccccc1CNc1nc(O)cc(C2CC(=O)N(C)C2)n1 (stereo not drawn),-5.04
25,Cn1cccc(NC(=O)COc2ccc(Br)cc2)c1=O,-13.39
